The results in this text go back to PubChem BioAssay (EPA / NIEHS).

“And” between values parts separate entries of the source, which are not always exact repeats. Equal entries are not always repeated. The source made the active and inactive calls. The calls were made as follows: active = hit-call score of the fitted dose curve at least 0.9, where 1 is the maximum; inactive = score below 0.9.

Read-out in the assay: Intercellular Adhesion Molecule 1 (ICAM1), ICAM1 (gene 3383)
Kind of assay: BSK_KF3CT_ICAM1: BioMAP Diversity Plus: KF3CT Assay for Intercellular Adhesion Molecule 1 (ICAM1) Biomarker Activity (AID 2283067). Particulars: primary human keratinocytes with fibroblasts; actives raise or lower the signal. As for the experimental part: BSK_KF3CT is a cell-based, multiplexed-readout assay that uses keratinocytes and foreskin fibroblasts, a human skin primary cell co-culture, with measurements taken at 24 hours after chemical dosing in a 96-well plate.BSK_KF3CT_ICAM1 is an assay component measured in the BSK_KF3CT assay. It measures ICAM-1 antibody related to regulation of gene expression using ELISA technology.Data from the assay component BSK_KF3CT_ICAM1 was analyzed into 1 assay endpoint. This assay endpoint, BSK_KF3CT_ICAM1, was analyzed with bidirectional fitting relative to DMSO as the negative control and baseline of activity. Using a type of binding reporter, gain or loss-of-signal activity can be used to understand changes in the signaling as they relate to the gene ICAM1. Furthermore, this assay endpoint can be referred to as a primary readout, because this assay has produced multiple assay endpoints where this one serves a signaling function. To generalize the intended target to other relatable targets, this assay endpoint is annotated to the cell adhesion molecules intended target family, where the subfamily is Immunoglobulin CAM.
The levels of cell surface (or secreted, indicated by the prefix "s") biomarker endpoints were measured by ELISA. Overt cytotoxicity to cells in confluent adherent cultures (all systems other than the BT system) was assessed by measuring total protein levels using sulforhodamine B (SRB) staining in parallel cultures at the time of biomarker measurements, indicated as SRB endpoints. For proliferation assays for adherent cell types, individual cell types are cultured at sub-confluence and relative cell numbers quantified by SRB staining at time points optimized for each system (48 h: 3C and CASM3C systems; 72 h: BT and HDF3CGF systems; 96 h: SAg system). SRB was performed by staining cells with 0.1% SRB after fixation with 10% TCA and reading wells at 560 nm.Viability and proliferation of PBMC (T cells) was quantified by Alamar Blue reduction for the SAg and BT systems. For PBMC viability (referred to as PBMC Cytotoxicity within the assay endpoint names), cells were plated (75,000/well in a 96-well plate) and then chemical samples added for 1 h before addition of activators, SEB and TSST-1 (20 ng/mL final concentration each). Cells were incubated for 90 h. Then, Alamar Blue (20 uL/well) (Invitrogen, Cat DAL1100) was added for 6 h, and the plates were read with a fluorescence microplate reader at 546/580 nm (excitation/emission). For PBMC proliferation, cells were plated and activated as above but incubated for only 16 h prior to addition of Alamar Blue. Plates were read after 6 h.
Regarding `CCCCCCC(C)OC(=O)CCCCC(=O)OC(C)CCCCCC` (stereo not given), the outcome was inactive.

On to `Oc1ccc(Nc2ccccc2)cc1`, for which the result was inactive.

For `O=C(O)C=C(C(F)(F)F)C(F)(F)F`, the result was inactive.

Regarding `C=C(C)C(=O)OCC(F)(F)C(F)(F)C(F)(F)F`, the result was inactive.

As a reminder, the AC50 is the midpoint of the concentration-response curve, whichever way the signal moves. As to `C=CC(=O)OCC(F)(F)C(F)(F)C(F)(F)C(F)(F)COC(=O)C=C`, the AC50 is 23 µM (active) and 24.1 µM (active).

As to `FC(F)(F)C(F)(F)C(F)(F)C(F)(F)C(F)(F)C(F)(F)C(F)(F)I`, the result was inactive.

As for `Nc1ccc([N+](=O)[O-])cc1O`, the result was inactive.

Take `OCC(F)(F)C(F)(F)C(F)(F)C(F)(F)C(F)(F)C(F)F`: the outcome was inactive.

For the compound `FC(F)(I)C(F)(F)C(F)(F)C(F)(F)I`, the concentration at half-maximal activity (AC50) was 45.5 µM (active) and 46.4 µM (active) and 46.6 µM (active).

Take `CCO[Si](CCC(F)(F)C(F)(F)C(F)(F)C(F)(F)C(F)(F)C(F)(F)F)(OCC)OCC`: the result was inactive.

Take `OCC(F)(F)C(F)(F)C(F)(F)F`: the result was inactive.

For `O=C(O)C(F)(F)C(F)(F)C(F)(F)C(F)(F)C(F)(F)C(F)(F)C(F)(F)C(F)(F)C(F)(F)C(F)F`, the outcome was inactive.

Turning to `FC(F)(F)C(F)(F)C(F)(F)C(F)(F)C(F)(F)C(F)(F)CCS`, the outcome was inactive.

With `O=S(=O)(OCCOC(F)(F)F)C(F)(F)F`, the result was inactive.

For `C=C(C)C(=O)OCCC(F)(F)C(F)(F)C(F)(F)C(F)(F)C(F)(C(F)(F)F)C(F)(F)F`, the result was inactive.

For the compound `FC(F)(F)C(F)(F)C(F)(F)C(F)(F)C(F)(F)C(F)(F)C(F)(F)Br`, the outcome was inactive.

As for `O=C(O)C(F)(OC(F)(F)C(F)(OC(F)(F)C(F)(F)C(F)(F)F)C(F)(F)F)C(F)(F)F` (stereo not given), the outcome was inactive.

`CC(=O)Nc1ccc(N=Nc2cc(C)ccc2O)cc1`: the AC50 is 20 µM (active).

As for `O=S(=O)(OCC(F)F)C(F)(F)F`, the result was inactive.

As to `O=C(O)C(F)(F)C(F)(F)C(F)(F)F`, the outcome was inactive.

Take `CCc1ccc(C(c2ccc(CC)cc2)C(Cl)Cl)cc1`: the result was inactive.

Regarding `FC(F)(F)C(F)(F)C(F)(F)C(F)(F)C(F)(F)C(F)(F)C(F)(F)C(F)(F)CCS`, the outcome was inactive.

Take `CCCCCCCCC(F)(F)C(F)(F)C(F)(F)C(F)(F)C(F)(F)C(F)(F)F`: the outcome was inactive.

Regarding `FC(F)(F)C(F)(F)C(F)(F)CI`, the outcome was inactive.

On to `NC(=O)C(F)(F)C(F)(F)C(F)(F)C(F)(F)F`, for which the result was inactive.

For the compound `O=C(O)C(F)(F)C(F)(F)C(F)(F)C(F)(F)F`, the outcome was inactive.

With `O=C(O)C(F)(F)C(F)(F)C(F)F`, the result was inactive.

Consider `FC(F)(F)C(F)(F)C(F)(F)C(F)(F)CCI`, for which the outcome was inactive.

Take `CCN(CC)c1ccc2c(C)cc(=O)oc2c1`: the result was inactive.

With `C=C(C)C(=O)OCC(F)(F)C(F)(F)C(F)(F)C(F)(F)C(F)(F)C(F)(F)C(F)(F)F`, the result was inactive.

For `O=C(O)C(F)(F)C(F)(F)C(F)(F)C(F)(F)C(F)(F)C(F)(F)C(F)(F)C(F)(F)C(F)(F)C(F)(F)C(F)(F)C(F)(F)C(F)(F)F`, the result was inactive.

For `O=C(O)C(F)(OC(F)(F)C(F)(OC(F)(F)C(F)(OC(F)(F)C(F)(F)C(F)(F)F)C(F)(F)F)C(F)(F)F)C(F)(F)F` (stereo not given), the result was inactive.

In the case of `CC(C)(C)C(=O)CC(=O)C(F)(F)C(F)(F)C(F)(F)F`, the outcome was inactive.

Take `O=P(O)(O)OCCC(F)(F)C(F)(F)C(F)(F)C(F)(F)C(F)(F)C(F)(F)F`: the outcome was inactive.

As for `CCCCC(CC)COP(=O)(O)OCC(CC)CCCC` (stereo not given), the outcome was inactive.

Regarding `CS(C)(=O)=O`, the outcome was inactive.

On to `FC(F)(F)C(F)(F)C(F)(F)C(F)(F)C(F)(F)C(F)(F)C(F)(F)C(F)(F)F`, for which the outcome was inactive.

Turning to `FC(F)(F)C(F)(F)CNCC(F)(F)C(F)(F)F`, the result was inactive.

For `O=C(O)C(F)(F)C(F)(F)F`, the outcome was inactive.

As to `O=C(Cl)C(F)(F)C(F)(F)C(F)(F)C(F)(F)C(F)(F)C(F)(F)C(F)(F)C(F)(F)F`, the result was inactive.
